Activity calls are given as the source filed them. Rule for the calls: active = hit-call score of the fitted dose curve at least 0.9, where 1 is the maximum; inactive = score below 0.9.

The assay can be described thus: CCTE_Padilla_ZF_Score.General: CCTE's 144 Hour Post-fertilization zebrafish Assay Score for General Malformation, Padilla Lab (AID 2284411). Put shortly:
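Malformation, death and hatching were scored at 6 dpf by two blinded observers under a stereo microscope. Embryos were dosed singly from 6-8 hpf in sealed plates of 10% Hanks' at 26C and rinsed on 5 dpf; DMSO baseline.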
For `C=CC(=O)NC(C)(C)C`, the compound was classed as inactive. Take `c1ccc2sc(SSN3CCOCC3)nc2c1`: the compound was classed as inactive.

Consider `C=CCCCCCCCCC=O`, for which the result was inactive. Turning to `c1ccc2c(c1)[nH]c1ccccc12`, the compound was classed as inactive. `CCCCCCCO`: the result was inactive. Regarding `C=CC(=O)OCCCCCCCC(C)C`, the compound was classed as inactive. On the same count and under the same terms, to `C[N+](C)(C)CCCNS(=O)(=O)C(F)(F)C(F)(F)C(F)(F)C(F)(F)C(F)(F)C(F)(F)C(F)(F)C(F)(F)F` belongs “inactive”; to `O=C(O)C(F)(F)C(F)(F)C(F)(F)C(F)(F)C(=O)O`, “inactive”. The same measure, in the same setting: the value for `CCCCCCC=O` was “inactive”. Take `C=CC(=O)OCCCCCCOC(=O)C=C`: the outcome was inactive.

Regarding `CCCCCCOC(=O)CCCCC(=O)OCCCCCC`, the compound was classed as inactive. For the compound `COc1ccc(C(=O)c2ccccc2)c(O)c1`, the AC50 (in general, the midpoint of the concentration-response curve, whichever way the signal moves) was 7.03 µM (active).

Values taken from PubChem BioAssay (EPA / NIEHS).
